Compound activity from PubChem.
This is a sample that favours compounds with a hit; in the whole collection about 19% have one here.
ELG1 repair inh – qHTS screen for small molecules that inhibit ELG1-dependent DNA repair in human embryonic kidney (HEK293T) cells expressing luciferase-tagged ELG1 | HEK293T ELG1-luciferase reporter, luminescence, 16 h; DNA damage induced by 5-fluorouridine | Potency, µM (top dose mostly 46.1 µM), inactives show at the top dose activity change, negative = inhibition, hits mostly inhibitors | hit rate 2.3% among 330,000 | AID 504467, 2011; further: potency means the concentration at half of the fitted maximal effect; nearly all actives have a fitted effect of over 55% in size
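Luminescence from the luciferase reporter, measured 30 min after ONE-Glo reagent at room temperature, was the read-out. Beforehand, 2,000 cells per well were exposed for 16 hr at 37 °C to 5-fluorouridine together with compound or vehicle.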
IL-1B inflam inh – qHTS for Inhibitors of Inflammasome Signaling: IL-1-beta AlphaLISA Primary Screen; THP-1 LPS/ATP IL-1B secretion, AlphaLISA, 16 h; active compounds read low; hit rate 4.7% among 360,000; AID 743279, 2014; activity change, % at 57.5 µM; in the data active means activity change below about -50%; inconclusive means mostly about -30% to -49%
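THP-1 cells pretreated 1 hr with compounds (up to 57.5 uM final), then stimulated with LPS (250 ng/mL final) plus ATP (1.25 mM final); secreted IL-1B measured by AlphaLISA after 16 hr, decreased signal indicating inhibition.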
HT1080NT lethal – qHTS for induction of synthetic lethality in tumor cells producing 2HG: qHTS for the HT-1080-NT fibrosarcoma cell line; Potency, µM (doses to about 46.1 µM), inactives show at the top dose activity, negative = less viability, hits mostly cytotoxic; AID 686970, 2013; hit rate 1.6% among 360,000; HT-1080-NT fibrosarcoma viability, CellTiter-Glo ATP luminescence, 48 h;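 further: NT is the 2HG producing partner of a matched IDH1 knockdown line; potency means the concentration at half of the fitted maximal effect; 0% = DMSO-treated cells and -100% = media-only wells without cells; nearly all actives have a fitted effect of over 55% in size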
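HT-1080-NT fibrosarcoma cells (2HG-overproducing), 750 cells/well in RPMI with 5% FBS, dosed after 2 h and incubated 48 h at 37C. CellTiter-Glo luminescence normalized to DMSO and no-cell wells; concentration-response curves fitted and classed.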
TDP1 cell noCPT – qHTS for Inhibitors of human tyrosyl-DNA phosphodiesterase 1 (TDP1): qHTS in cells in absence of CPT | DT40 Tdp1-/- hTDP1 cells, no CPT, ATP luminescence, 48 h | Potency, µM (highest dose often 46.2 µM), inactives show at the top dose activity change, negative = growth inhibition, most hits filed as inhibitors | hit rate 15% among 420,000 | AID 686978, 2013; further: potency means the concentration at half of the fitted maximal effect; nearly all actives have a fitted effect of over 55% in size
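Stably hTDP1-transfected Tdp1-null chicken DT40 cells were treated with library compounds minus camptothecin and grown for at least 48 hr at 37 °C, after which cellular ATP was quantified by luminescence.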
TDP1 cell CPT – qHTS for Inhibitors of human tyrosyl-DNA phosphodiesterase 1 (TDP1): qHTS in cells in presence of CPT | chicken DT40 Tdp1-/-;hTDP1 cells + 20 nM CPT, ATP luminescence, 48 h | Potency, µM (top dose mostly 46.2 µM), without a hit: top-dose activity change, negative = growth inhibition, actives largely listed as inhibitors | AID 686979, 2013 | hit rate 12% among 420,000; further: potency means the concentration at half of the fitted maximal effect; nearly all actives have a fitted effect of over 55% in size
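Chicken DT40 Tdp1-/- cells complemented with human TDP1, 400 cells/well, exposed to compounds plus 20 nM camptothecin for at least 48 h at 37 C; viability read as ATP content by CellTiter-Glo luminescence.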
HT1080 IDH1KD tx – qHTS for induction of synthetic lethality in tumor cells producing 2HG: qHTS for the HT-1080-IDH1KD cell line; Potency, µM (series often up to 46.1 µM), for inactives: top-dose activity, negative = toxicity, actives largely listed as cytotoxic; hit rate 2% among 360,000; HT-1080 IDH1 knockdown viability, ATP luminescence, 48 h; AID 686971, 2013;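 further: potency means the concentration at half of the fitted maximal effect; 0% = DMSO wells and -100% = cell-free medium wells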
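In this qHTS, HT-1080 cells depleted of IDH1 are exposed for 48 h at 37 °C to compound titrations. Toxicity is scored from CellTiter-Glo luminescence, with DMSO as full viability and medium alone as none.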
Starred values were filed as active, the others as inactive; ? = inconclusive; . = not tested or not shown; [ ] = another dose, or the depositor's remark. Unless noted, the call rests on the fitted dose curve; in most records, active means well fitted curve in the direction sought with a large enough effect; inconclusive means small, poorly fitted or top-dose-only effect, or another doubt; inactive means no such curve, though single readings can be large; an effect the other way counts as inactive or inconclusive. Unless noted, on the % scale 0 is the no-effect control and ±100 the full control effect.

SMILES	ELG1 repair inh	IL-1B inflam inh	HT1080NT lethal	TDP1 cell noCPT	TDP1 cell CPT	HT1080 IDH1KD tx
Cc1ccc(CN2CCN(C(=O)CC(C)C)CC2)cc1	-18%	9	-2%	-5%	1%	-3%
COc1ccc(/C=N/OC(=O)Nc2ccccc2OC)cc1	?	0	9.2µM*	1.6µM*	1.5µM*	5.8µM*
COc1cc(CNCc2cc(OC)ccc2OC)cc(OC)c1	-13%	-57*	3%	-26%	?	1%
O=[N+]([O-])c1c(Nc2ccc(O)cc2)cc(Cl)c2nonc12	?	-101*	9.2µM*	1.3µM*	1.3µM*	5.8µM*
COCCn1c(C)cc(C(=O)COC(=O)c2ccc(S(=O)(=O)N(C)C)cc2)c1C	8%	14	1%	-3%	-7%	-4%
O=C(CCSc1ccccc1)Nc1nc2c(s1)CCCC2	?	-4	-11%	10µM*	?	?
Cc1cc2cc(C=C(C#N)C#N)c(Cl)nc2cc1C	?	-100*	-21%	7.3µM*	7.3µM*	?
CCOC(=O)/C=c1\s/c(=C(\C#N)C(=O)NC)n(-c2ccccc2)c1=O	23%	-15	-4%	?	?	0%
CC1(C)C(=O)OC(c2ccc([N+](=O)[O-])cc2)C(C)(C)C1=O (centres undefined)	0%	27	10%	9%	?	1%
CNC(=O)c1ccc(CN(C)C(=O)/C=C/c2ccc(S(=O)(=O)N3CCCCCC3)cc2)cc1	.	-4	-7%	23µM*	23µM*	-17%
O=C(Cn1c(=O)n(CCCS(=O)(=O)C2CCCCC2)c(=O)c2ccccc21)Nc1ccc(F)c(Cl)c1	.	.	.	1%	7%	.
Cc1nc(C)c(-c2ccc(SCC(=O)Nc3ccccc3F)nn2)s1	.	.	.	15µM*	?	.
OCCC1CN(Cc2ccccc2-c2ccco2)CCN1Cc1ccccc1 (centres undefined)	5%	-10	-16%	?	-7%	-1%
COc1ccc(/C=N/NC(=O)CN2CCSCC2)c(OC)c1	3%	9	19%	?	3%	29%
CC(C)C[C@H](NC(=O)CC[C@H]1O[C@@H](n2ccc(=O)[nH]c2=O)[C@H](O)[C@@H]1O)C(=O)O	.	21	20%	-4%	-18%	21%
Cc1cc2nnc(SCC(=O)NCc3cccs3)n2c2ccccc12	.	0	13%	4%	0%	11%
Cc1ccc2c(c1)-c1c(ssc1=S)C(C)(C)N2C(=O)CSc1nncn1C	-13%	-10	-7%	?	?	-19%
Cc1cc(=O)oc2cc(OCC3CC(c4ccc(Cl)cc4)=NO3)ccc12 (centres undefined)	?	46	16%	?	28µM*	11%
CCCc1nc2ccccc2c(=O)n1/N=C/c1ccc(O)cc1	12µM*	-23	-19%	?	?	-2%
CCOC(=O)C1(CC2CCCCO2)CCN(Cc2cc3ccccc3[nH]2)CC1 (centres undefined)	?	-91*	?	16µM*	?	?
COCCNC(=O)CSc1ccc(-c2nc3ccccc3[nH]2)cn1	15%	48	5%	8%	-14%	3%
O=C1NC(c2cccs2)Nc2ccccc21 (centres undefined)	-10%	1	0%	8.2µM*	5.2µM*	0%
CC(C)[C@@H](CSc1ccccc1)N1CCN(Cc2ccccc2)CCC1=O	?	-21	-2%	?	?	3%
